# NLRP3 yeast inh: NALP3 inflammasome inhibitors in reconstituted yeast, primary screen, luminescence, uHTS; inhibition, % at 10 µM; actives 0.39% (n = 330,000); Yeast reconstituted NLRP3/ASC/caspase-1, beta-gal luminescence, 24 h; AID 2825, 2010;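 active = inhibition of 50% or more; inactive = inhibition below 50%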;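 note: plate controls were induced DMSO wells for no effect and uninduced yeast grown without galactose for full effect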
# tim23-1 inh: growth inhibitors of tim23-1 mutant yeast, primary screen, luminescence, uHTS. S. cerevisiae tim23-1 growth, BacTiter-Glo luminescence, 24 h. inhibition, % at 20 µM. actives 1.3% (n = 330,000);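 active = growth inhibition of the mutant yeast at or above 50%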;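 note: temperature-sensitive mutant grown at 25 °C; plate controls were DMSO-treated mutant yeast for no effect and medium wells lacking yeast for full effect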
# SKKanGAS inh: S. pyogenes SKKanGAS growth inhibitors in kanamycin, primary screen, streptokinase expression inhibitor project, SKKanGAS strain, BacTiter-Glo luminescence; 6 h; inhibition, % at 7.5 µM; actives 1.3% (n = 300,000);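 active = mean replicate score, as percent of positive control median, at least 50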;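 note: strain carries kanamycin resistance gene driven by streptokinase promoter and grows in 40 µg/ml kanamycin; loss of luminescence reflects streptokinase promoter inhibition or plain growth inhibition; 0% = median of DMSO wells and 100% = positive control at its reference dose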
# TIM10 inh: growth inhibitors of isogenic TIM10 control yeast, primary screen, counter-screen for tim10-1 yeast inhibitor project, luminescence, uHTS; inhibition, % at 10 µM; S. cerevisiae TIM10 strain growth, BacTiter-Glo luminescence, 24 h; actives 1.4% (n = 330,000);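 active = inhibition of 40% or more at the single tested concentration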;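 note: wild-type TIM10 isogenic control strain grown at permissive 25 °C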
# PfHsp90 set2: growth inhibition of PfHsp90-expressing yeast, primary screen, antimalarial PfHsp90 inhibitor project, S. cerevisiae, BacTiter-Glo luminescence, single point, set 2. inhibition, % at 9.4 µM. actives 0.32% (n = 310,000). BacTiter-Glo ATP, 48 h; yeast lacking PDR1 and PDR3 efflux regulators;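 active = every replicate shows inhibition above about 80%, whatever the replicate mean, limit read from the data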;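 note: 0% = DMSO neutral controls and 100% = 20 µM radicicol positive controls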
# tim10-1 inh: growth inhibitors of tim10-1 mutant yeast, primary screen, luminescence, uHTS | S. cerevisiae tim10-1 ts strain growth, BacTiter-Glo, 24 h | inhibition, % at 20 µM | actives 2.2% (n = 330,000) | AID 463190, 2010;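 active = inhibition of at least 40%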;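 note: mutant grown at 25 °C; 0% = DMSO wells with yeast and 100% = wells holding no yeast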
# tim10-1 conf: growth inhibitors of tim10-1 mutant yeast, confirmation, single concentration, luminescence, S. cerevisiae; AID 463213, 2010; S. cerevisiae tim10-1 ts strain growth, BacTiter-Glo, 24 h; inhibition, % at 20 µM; actives 56% (n = 7,400); shares compounds with tim10-1 inh;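 active = inhibition of yeast growth at or above a set limit in either of two repeat tests at 20 µM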;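 note: tim10-1 mutant grown at permissive 25 °C to find synthetic lethal compounds; 0% = DMSO yeast wells and 100% = medium wells without yeast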
# TIM10 conf: growth inhibitors of wild-type TIM10 yeast, confirmation, counter-screen for tim10-1 synthetic lethality project, single concentration, luminescence, S. cerevisiae. shares compounds with TIM10 inh. S. cerevisiae tim10 strain growth, BacTiter-Glo luminescence, 24 h. inhibition, % at 10 µM. actives 63% (n = 4,600). AID 463215, 2010;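 active = inhibition of yeast growth at or above a set limit in either of two replicates at 10 µM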;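 note: this counterscreen used the strain with wild-type TIM10; 0% = yeast with DMSO and 100% = medium wells lacking yeast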
# tim23-1 confirm: tim23-1 mutant yeast growth inhibitors, confirmation, luminescence, single concentration; shares compounds with tim23-1 inh; S. cerevisiae tim23-1 growth, BacTiter-Glo luminescence, 24 h; inhibition, % at 20 µM; actives 83% (n = 4,400); AID 463218, 2010;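 active = inhibition above about 39% in either of two replicate wells at 20 µM, limit read from the data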;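 note: temperature-sensitive tim23-1 mutant grown at 25 °C; 0% = DMSO wells with yeast and 100% = medium wells without yeast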
# Starred values were filed as active, the others as inactive; · = not tested or not shown. Sampled rows, rich in hits. Any-hit rate of the full collection: about 4.6%.
SMILES,NLRP3 yeast inh,tim23-1 inh,SKKanGAS inh,TIM10 inh,PfHsp90 set2,tim10-1 inh,tim10-1 conf,TIM10 conf,tim23-1 confirm
O=[N+]([O-])c1ccc(/C=N/Nc2nc(N3CCCCC3)nc(N3CCCCC3)n2)o1,19,50*,17,48*,·,55*,46*,21,44*
Cc1ccc(C(=O)Nc2ncc(Cc3ccccc3)s2)o1,19,57*,23,49*,20,53*,50*,50*,54*
COC(=O)c1c(NC(=S)NN2CCN(C)CC2)sc2c1CCC(C)C2 (stereo not given),25,46,31,20,2,-30,·,·,·
Cc1ccc(C(=O)O/N=C(\N)c2ccccc2)c(Cl)c1,36,83*,-4,74*,-2,71*,59*,81*,86*
Fc1ccccc1-c1nc(NC2CCCC2)c2ccccc2n1,10,67*,7,52*,-28,52*,50*,48*,75*
COc1ccc(Cn2c(=O)[nH]c3cc(C(=O)N4CCN(c5ccc(C(C)=O)cc5)CC4)ccc3c2=O)cc1,15,-24,23,-2,-33,-5,·,·,·
O=C(NC(=S)Nc1ccccc1N1CCCC1)c1ccccc1Br,18,61*,81*,39,-6,41*,8,·,43*
Nc1ncnc2c(C3OC(CO)C(O)C3O)scc12 (stereo not given),·,·,·,·,23,·,·,·,·
COC(=O)c1cc(S(=O)(=O)N2CCN(c3ccccc3)CC2)c[nH]1,10,0,-2,-3,9,-11,·,·,·
O=C(Nc1ncc(Cc2ccccc2)s1)c1cccs1,40,72*,66*,52*,-11,51*,50*,61*,52*
CC(C)c1cc(C(=O)NNC(=S)NCc2ccco2)c(O)c(C(C)C)c1,8,54*,20,57*,-21,55*,57*,7,66*
C=C(CC)C(=O)c1ccc(OCC(=O)O)c(Cl)c1Cl,12,68*,18,54*,4,65*,55*,57*,89*
Cn1c(CC(=O)c2ccc(Br)cc2)[n+](C)c2ccccc21,7,-6,-13,-25,·,18,·,·,·
Nc1ccc2nn(-c3cc([N+](=O)[O-])ccc3O)nc2c1,2,58*,34,28,-70,51*,38*,·,53*
COc1ccc(/C=C2\SC(=O)NC2=S)cc1OC,20,52*,12,33,-68,41*,37*,·,48*
CN1/C(=C\C(=O)Nc2ccc(F)cc2)C(C)(C)c2ccccc21,5,68*,7,48*,10,45*,49*,-21,72*
CCCc1cc(C(=O)Cc2ccc(F)cc2)c(O)cc1O,17,37,35,26,4,29,·,·,·
CCN(CC)c1ccc(/C=N/NC(=O)c2nnn(-c3nonc3N)c2C(C)C)c(O)c1,24,62*,59*,60*,23,72*,16,66*,61*
Cc1cccc(/C(N)=N/OC(=O)c2cccs2)c1,-23,81*,0,79*,-14,65*,57*,73*,76*
N#Cc1ccccc1S(=O)(=O)N1CCN(C(=O)C2CCCC2)CC1,3,4,-4,-4,-26,6,·,·,·
O=[N+]([O-])c1ccc(CS(=O)c2ccccc2)cc1 (stereo not given),·,·,·,·,8,·,·,·,·
Cc1cc(C)n2nc(SCC(=O)NC(=O)c3ccc(OC(F)F)cc3)nc2n1,15,-5,·,-10,-11,-10,·,·,·
CCC(CC)NC(=O)COc1ccc(OC)cc1C=O,14,17,-4,15,7,21,·,·,·
Cc1nnc(SCC2=C(C(=O)O)N3C(=O)C(NC(=O)COc4ccccc4)C3SC2)s1 (stereo not given),4,11,·,-1,9,-16,·,·,·
COc1ccc2c(c1)-c1nc(NC(=O)c3ccco3)sc1CC2,16,57*,14,25,-9,58*,53*,·,61*
SMILES,NLRP3 yeast inh,tim23-1 inh,SKKanGAS inh,TIM10 inh,PfHsp90 set2,tim10-1 inh,tim10-1 conf,TIM10 conf,tim23-1 confirm
Nc1nc(Nc2ccc(Cl)cc2)nc2ccccc12,40,58*,·,68*,35,67*,57*,67*,55*
COc1ccc(C2(O)C(=O)Nc3ccc(C)cc32)cc1OC (stereo not given),5,12,-1,8,9,-12,·,·,·
COC(=O)C(Cc1ccc(O)cc1)NC(=O)C1CCN(S(=O)(=O)c2ccc(C)cc2)CC1 (stereo not given),18,3,0,0,-3,-1,·,·,·
Cn1cc([N+](=O)[O-])c(C(=O)Nc2sc3c(c2C#N)CCC3)n1,-3,56*,2,31,16,45*,34*,·,48*
O=C(NC(=S)NCc1ccccc1)c1ccccc1F,-4,51*,1,22,-12,40*,27*,·,25
CCN1C(=O)/C(=C\c2nc3ccccc3c(=O)n2CC)c2ccccc21,16,56*,-17,47*,-9,55*,44*,33*,57*
Cc1cc(C)n(-c2cc(C(C)(C)C)nc3c(-c4ccccc4)cnn23)n1,9,51*,4,27,-58,47*,41*,·,48*
CCCCc1ccc(NC(=S)Nc2ccc(Cl)c(S(=O)(=O)N(C)C)c2)cc1,·,·,-5,·,2,·,·,·,·

# Compound activity from PubChem.
